{
  "source": "PubChem BioAssay (NCATS)",
  "note": "Inconclusive results are not listed. Values without a mark were called inactive. Activity calls are given as the source filed them. Calls come from the whole dose curve; as a rule, active = well fitted cell-killing curve with a large enough effect; inconclusive = small, poorly fitted or top-dose-only effect; inactive = no such curve, though single readings can be large or run the other way. Potency is the fitted concentration of half-maximal effect.",
  "data": [
    {"assay": "qHTS of pediatric cancer cell lines to identify multiple opportunities for drug repurposing: Primary screen for LAN-5 cells (AID 1347100)", "settings": "LAN-5 neuroblastoma viability, CellTiter-Glo luminescence, 48 h; series mostly up to 46 µM; activity change, negative = cytotoxic: at the top concentration", "excerpt": "Drug repurposing or repositioning has been offered as a strategy for drug development in oncology programs. This approach has special potential for childhood cancers and other rare or orphan diseases, where the expected return on new drug development has been a disincentive to pharmaceuticals.\nIn this project we exploit the poly-pharmacology of drugs to discover new indications via phenotypic screening of a panel of 19 well-characterized cell lines derived from solid tumors seen in children and adolescents. The goal is to identify approved drugs with previously unrecognized anticancer properties that has the potential to reveal new mechanisms and biological processes involved in carcinogenesis or drug resistance. We employed a titration-based paradigm (quantitative high-throughput screening or qHTS), where all compounds were tested at multiple concentrations for their effect on cell viability. Concentration-response curves (CRCs) were derived directly from the primary screen, and both potency and efficacy values were used to identify compounds with robust bioactivity profiles. We screened the NIH Chemical Genomics Center (NCGC) Pharmaceutical Collection (NPC) and Mechanism Interrogation Plate (MIPE) small molecule collections of approved and investigational compounds against these cell lines; and measured metabolically active cells after 48 hours of compound treatment as a proxy for cell viability.\nAssay Submitter: Nathalia J. Martinez, National Center for Advancing Translational Sciences, National Institutes of Health, Rockville, MD, USA; email: natalia.martinez@nih.gov\n[1] Shen, M et al. Quantitative high-throughput phenotypic screening of pediatric cancer cell lines identifies multiple opportunities for drug repurposing. Oncotarget 2017 Dec 19;9(4):4758-4772. PMID 29435139.\nThe cells were obtained from University of North Carolina (UNC), Pediatric Preclinical Testing Program (PPT), and Coriell Institute (CI).\nqHTS cell viability assay:\nCells were assayed in growth media at a density of 500-1,000 cells/well. Five microliters of cells were dispensed into 1,536-well, white, solid-bottom, TC-treated plates (Greiner Bio One) using a multidrop dispenser and incubated at 37 degrees C, 5% CO2, under a humidified atmosphere for 5 hours. Twenty-three nanoliters of compounds and controls (neutral control DMSO or positive control bortezomib at final concentration of 2.3 µM) were subsequently transferred by Kalypsys pintool. For primary screens, the MIPE collection was tested at 11-point dilutions (final concentrations range from 0.78 nM to 46 µM) and the NPC collection at 8-point dilutions (final concentrations range from 0.59 nM to 46 µM). Compounds tested in follow-up screens were assayed at 11-point dilutions. Cells were incubated for 48 hours, followed by addition of 3 µL of CellTiter-Glo (Promega). After a 15 min incubation at room temperature, samples were analyzed for luminescence intensity using a ViewLux High-throughput CCD imager equipped with clear filters.", "values": [
      {"smiles": "CCN(CC)CC(=O)Nc1c(C)cccc1C(=O)OC", "activity change, negative = cytotoxic": "-4.23%"},
      {"smiles": "COCCc1ccc(OCC2CO2)cc1", "note": "(stereo not given)", "activity change, negative = cytotoxic": "4.56%"},
      {"smiles": "CC(C)(C)C(=O)OCOC(=O)C1N2C(=O)CC2S(=O)(=O)C1(C)C", "note": "(stereo not given)", "activity change, negative = cytotoxic": "2.45%"},
      {"smiles": "CCCC(CCC)(C(=O)OCC)C(=O)OCC", "activity change, negative = cytotoxic": "4.59%"},
      {"smiles": "COC(=O)[C@H]1[C@H]2C[C@@H]3c4[nH]c5cc(OC)ccc5c4CCN3C[C@H]2C[C@@H](OC(=O)/C=C/c2ccc(O)c(OC)c2)[C@@H]1OC", "Potency": "21.1 µM (active)"},
      {"smiles": "CN1Cc2cc(C(=O)N3CCC(C4CCNCC4)CC3)ccc2N[C@@H](CC(=O)O)C1=O", "activity change, negative = cytotoxic": "17.6%"},
      {"smiles": "c1ccc(C(O[C@H]2CCCN(CCc3ccc4c(c3)OCO4)C2)c2ccccc2)cc1", "activity change, negative = cytotoxic": "-5.1%"},
      {"smiles": "CCOc1ccccc1OCC1CNCCO1", "note": "(stereo not given)", "activity change, negative = cytotoxic": "12.9%"},
      {"smiles": "CNC(=O)c1c(I)c(NC(C)=O)c(I)c(C(=O)O)c1I", "activity change, negative = cytotoxic": "10%"},
      {"smiles": "O=C(COCCOCCOCC(=O)Nc1c(I)cc(I)c(C(=O)O)c1I)Nc1c(I)cc(I)c(C(=O)O)c1I", "activity change, negative = cytotoxic": "16.5%"},
      {"smiles": "CC(NC(CCc1ccccc1)C(=O)O)C(=O)N1C(=O)N(C)CC1C(=O)O", "note": "(stereo not given)", "activity change, negative = cytotoxic": "18.4%"},
      {"smiles": "O=C(C1CCCCC1)N1CC(=O)N2CCCc3ccccc3C2C1", "note": "(stereo not given)", "activity change, negative = cytotoxic": "15.9%"},
      {"smiles": "CC(C)(C)c1nnc(NS(=O)(=O)c2ccccc2)s1", "activity change, negative = cytotoxic": "1.48%"},
      {"smiles": "CO/N=C(\\C(=O)O)c1csc(NC(=O)CCl)n1", "activity change, negative = cytotoxic": "23.1%"},
      {"smiles": "COc1cc(C=O)ccc1O", "activity change, negative = cytotoxic": "11.5%"},
      {"smiles": "CCn1ccc(NS(=O)(=O)c2ccc(N)cc2)nc1=O", "activity change, negative = cytotoxic": "2.74%"},
      {"smiles": "CCCOc1ccc2c(c1)CC[C@@H]1[C@@H]2CC[C@]2(C)C(OC)CC[C@@H]12", "note": "(stereo not given in full)", "activity change, negative = cytotoxic": "-2.18%"},
      {"smiles": "CO[C@@H]1[C@@H](OC)[C@H](C)[C@@](O)(CC(=O)O)O[C@H]1[C@H](C)[C@H]1O[C@@]2(CC[C@@](C)([C@H]3CC[C@@](C)([C@@H]4O[C@@H]([C@H]5O[C@](C)(O)[C@H](C)C[C@@H]5C)C[C@@H]4OC4C[C@H](OC)[C@@H](OC)[C@H](C)O4)O3)O2)C[C@H](O)[C@H]1C", "note": "(stereo not given in full)", "Potency": "1.06 µM (active)"},
      {"smiles": "CN1[C@@H]2CC[C@H]1CC(NC(=O)n1c(=O)[nH]c3ccccc31)C2", "note": "(stereo not given in full)", "activity change, negative = cytotoxic": "4.02%"},
      {"smiles": "N#CSCC(=O)O", "activity change, negative = cytotoxic": "20.1%"},
      {"smiles": "CCCC(=O)Nc1ccc(O)c(C(C)=O)c1", "activity change, negative = cytotoxic": "30.9%"},
      {"smiles": "CCOC(=O)c1ccc(OCCN2C[C@H](O)[C@@H](O)[C@H](O)[C@H]2CO)cc1", "activity change, negative = cytotoxic": "-6.78%"},
      {"smiles": "CC1CN(c2cc3c(cc2F)c(=O)c(C(=O)O)cn3-c2ccc(F)cc2F)CCN1", "note": "(stereo not given)", "activity change, negative = cytotoxic": "1.81% [at 4.84 µM]"},
      {"smiles": "Cc1oc(=O)oc1COC(=O)[C@@H]1N2C(=O)[C@@H](NC(=O)[C@H](N)c3ccccc3)[C@H]2SC1(C)C", "activity change, negative = cytotoxic": "4.67%"},
      {"smiles": "Cc1ncc([N+](=O)[O-])n1C", "activity change, negative = cytotoxic": "7.54%"},
      {"smiles": "Fc1ccc(C(c2ccc(F)cc2)N2CCNCC2)cc1", "activity change, negative = cytotoxic": "7.04%"},
      {"smiles": "O=C(O)CCC(=O)OC[C@@H](NC(=O)C(Cl)Cl)[C@H](O)c1ccc([N+](=O)[O-])cc1", "activity change, negative = cytotoxic": "-0.207%"},
      {"smiles": "CC(Oc1c(Cl)cccc1Cl)C1=NCCN1", "note": "(stereo not given)", "activity change, negative = cytotoxic": "21.9%"},
      {"smiles": "C1N2CN3CN1CN(C2)C3", "activity change, negative = cytotoxic": "14.6%"},
      {"smiles": "CN1CCCN(C(c2ccccc2)c2ccc(Cl)cc2)CC1", "note": "(stereo not given)", "Potency": "15 µM (active)"},
      {"smiles": "C#CC(C)(CC)OC(=O)c1ccccc1C(=O)O", "note": "(stereo not given)", "activity change, negative = cytotoxic": "18.7%"},
      {"smiles": "COc1ccc(CCC(C)=O)cc1", "activity change, negative = cytotoxic": "-3.01%"},
      {"smiles": "[O-][n+]1cccc(/C(Cl)=N/OC[C@@H](O)CN2CCCCC2)c1", "activity change, negative = cytotoxic": "-1.57%"},
      {"smiles": "CCCCCOc1ccc(C2SC(=O)NC2=O)cc1OCC", "note": "(stereo not given)", "activity change, negative = cytotoxic": "-17.8%"},
      {"smiles": "Cn1cc(S(C)=O)c(=O)c2ccc(F)cc21", "note": "(stereo not given)", "activity change, negative = cytotoxic": "16.1%"},
      {"smiles": "O=C(O)C(=O)Nc1cccc(-c2nn[nH]n2)c1", "activity change, negative = cytotoxic": "15.2%"},
      {"smiles": "O=C(CO)[C@@H](O)[C@H](O)[C@@H](O)CO", "activity change, negative = cytotoxic": "10.3%"},
      {"smiles": "Nc1ccc(C(=O)N2CC3CC(CN(Cc4ccccc4)C3)C2)cc1", "activity change, negative = cytotoxic": "41.2%"},
      {"smiles": "CC1(C)S[C@@H]2[C@H](NC(=O)C(c3ccccc3)S(=O)(=O)O)C(=O)N2[C@H]1C(=O)O", "note": "(stereo not given in full)", "activity change, negative = cytotoxic": "-5.32%"},
      {"smiles": "CC(C)C(C)(C)C(C)(C)C(C)(C)S", "activity change, negative = cytotoxic": "35.4% [at 92.7 µM]"}
    ]}
  ]
}
